Laboratory results published in PubChem BioAssay (NCATS).
Records with an inconclusive call do not appear. The source made the active and inactive calls. Calls follow the shape of the dose curve; as a rule, active = well fitted inhibition curve with a large enough effect; inconclusive = small, poorly fitted or top-dose-only effect; inactive = flat fitted curve, though single readings scatter.

Columns and labels:
Experiment in all cases: qHTS profiling for inhibitors of Plasmodium falciparum proliferation (AID 504749); also: nearly all actives have a fitted effect of over 60% in size
Details in all cases: P. falciparum in erythrocytes, SYBR Green DNA, 72 h; series mostly up to 28.7 µM
[1] = system: CP315
How it was run: (§1)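 SYBR Green fluorescence of parasite DNA, read after lysis and overnight dark incubation, measured growth over 72 h in erythrocyte culture at 0.3% parasitemia and 2.5% hematocrit. Data normalised to DMSO and 0.29 uM artemisinin, with plate-drift correction.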

[2] = system: CP325
How it was run: as §1

[3] = system: CP329
How it was run: as §1

[4] = system: DIV14
How it was run: as §1

[5] = system: DIV30
How it was run: as §1

[6] = system: Dd2
How it was run: as §1

[7] = system: DFO2036
How it was run: as §1

[8] = system: DIV17
How it was run: as §1

[9] = system: ECU
How it was run: as §1

[10] = system: CP335
How it was run: as §1

Measured: Potency
Potency is read from the fitted curve at half-maximal effect.

NC(=O)CC[C@@H]1NC(=O)[C@H](Cc2ccccc2)NC(=O)[C@H](Cc2ccc(O)cc2)NC(=O)[C@@H](N)CSSC[C@@H](C(=O)N2CCC[C@H]2C(=O)N[C@@H](CCCN=C(N)N)C(=O)NCC(N)=O)NC(=O)[C@H](CC(N)=O)NC1=O
inactive: [1] | [2] | [3] | [4] | [5] | [6]

CC/C=C\C/C=C\C/C=C\CCCCCCCC(=O)O
not listed: [4] | [10]
inactive: all other assays above

O=C(c1cc2ccccc2o1)N1CCN(Cc2ccccc2)CC1
inactive: [1] | [5] | [6]

OCCOCCOCCO
inactive: [10] | [7] | [6] | [9]

OCc1ccccc1
inactive: [1] | [3]

CCCCCCCCCCCCCCCCOCCOCCOCCOCCOCCOCCOCCOCCOCCOCCOCCOCCOCCOCCOCCOCCOCCOCCOCCOCCO
active: [4] 13.5 µM | [8] 13.5 µM | [6] 11.2 µM | [9] 1.26 µM
inactive: [1] | [10]

CCCOc1cc(N)ccc1C(=O)OCCN(CC)CC
inactive: [3] | [7] | [4] | [8] | [6] | [9]

C=CC[N+]1([C@H]2C[C@H]3[C@@H]4CC[C@H]5C[C@H](O)[C@@H](N6CCOCC6)C[C@]5(C)[C@H]4CC[C@]3(C)[C@H]2OC(C)=O)CCCC1
active: [10] 12 µM | [6] 10 µM
inactive: [4] | [8]

O.O.O.O.O.O.O.O=S(=O)([O-])[O-].[Co+2]
active: [3] 12 µM | [10] 6.75 µM | [7] 11.2 µM | [5] 9.53 µM | [6] 7.94 µM | [9] 12.6 µM

COc1ccc2c(=O)c(C)c(-c3ccccc3)oc2c1CN(C)C
inactive: [1] | [2] | [5] | [9]

C=C1C(CCl)(CCl)C2(Cl)C(Cl)C(Cl)C1(Cl)C2(Cl)Cl (stereo not drawn)
active: [2] 3.79 µM | [3] 6.75 µM | [10] 3.01 µM | [7] 2 µM | [4] 1.69 µM | [8] 1.9 µM | [5] 1.69 µM | [6] 2.24 µM | [9] 2 µM

CCC(=O)c1ccc2c(c1)N(CCCN1CCN(CCO)CC1)c1ccccc1S2
active: [1] 9.53 µM | [10] 6.01 µM | [7] 8.91 µM | [4] 9.53 µM | [8] 13.5 µM | [5] 13.5 µM | [6] 5.62 µM | [9] 8.91 µM

CC(C)(C)CC(C)(C)c1ccc(OCCO)cc1
not listed: [1]
inactive: all other assays above

CC(=O)c1ccc2c(c1)N(CCCN1CCN(CCO)CC1)c1ccccc1S2
active: [2] 16.9 µM | [3] 15.1 µM | [10] 12 µM | [4] 7.57 µM | [8] 12 µM | [5] 16.9 µM | [6] 12.6 µM | [9] 12.6 µM

CC(C)C1=CC2=CC[C@@H]3[C@](C)(CCC[C@@]3(C)C(=O)O)[C@H]2CC1
inactive: [10] | [7] | [6] | [9]

COc1ccc2c(c1)OC(C)(C)C(c1ccccc1)C2c1ccc(OCCN2CCCC2)cc1 (stereo not drawn)
active: [2] 6.75 µM | [10] 3.79 µM | [7] 4.47 µM | [4] 6.75 µM | [8] 7.57 µM | [5] 12 µM | [6] 3.98 µM | [9] 8.91 µM

CS(=O)(=O)c1ccc([C@@H](O)[C@@H](COC(=O)CN)NC(=O)C(Cl)Cl)cc1
inactive: [4] | [8] | [5] | [9]
active: [6] 6.31 µM

N#Cc1ccc2c(c1)N(CCCN1CCC(O)CC1)c1ccccc1S2
inactive: [1] | [9]
active: [4] 8.49 µM | [8] 9.53 µM | [6] 5.01 µM

COc1cc(NCCCC(C)N)c2ncccc2c1 (stereo not drawn)
active: [2] 7.57 µM | [10] 6.75 µM | [7] 11.2 µM | [4] 2.13 µM | [8] 1.35 µM | [5] 4.78 µM | [6] 2 µM | [9] 2.82 µM

CC(CN(C)C)CN1c2ccccc2Sc2ccc(C(F)(F)F)cc21 (stereo not drawn)
active: [7] 10 µM | [4] 5.36 µM | [8] 3.01 µM | [6] 3.55 µM
inactive: [1] | [2]

Cc1ncc[nH]1
not listed: [1]
inactive: all other assays above

CCCC(CCC)C(=O)OC1C[C@H]2CC[C@@H](C1)[N+]2(C)C (stereo partly drawn)
active: [9] 7.94 µM

CC[C@H]1OC(=O)[C@H](C)[C@@H](O[C@H]2C[C@@](C)(OC)[C@@H](O)[C@H](C)O2)[C@H](C)[C@@H](O[C@@H]2O[C@H](C)C[C@H](N(C)C)[C@H]2O)[C@](C)(O)C[C@@H](C)CN(C)[C@H](C)[C@@H](O)[C@]1(C)O
active: [10] 5.36 µM | [7] 5.01 µM | [6] 0.355 µM

C/C(=C\C(=O)OCCCCCCCCC(=O)O)C[C@@H]1OC[C@H](C[C@@H]2O[C@H]2[C@@H](C)[C@H](C)O)[C@@H](O)[C@H]1O
active: [10] 0.151 µM | [6] 0.178 µM

Cn1cc(NC(=O)c2cc(NC(=O)c3cc(NC=O)cn3C)cn2C)cc1C(=O)NCCC(=N)N
active: [2] 10.7 µM | [3] 15.1 µM | [10] 8.49 µM | [4] 3.38 µM | [8] 3.79 µM | [9] 10 µM

Oc1cccc(O)c1O
active: [8] 9.53 µM
inactive: [1] | [7] | [5]

CCOc1cc(-c2nccc3cc(OC)c(OC)cc23)cc(OCC)c1OCC
inactive: [2]
active: [9] 11.2 µM

C#C[C@]1(O)CC[C@@H]2[C@H]3CCC4=CC(=O)CC[C@H]4[C@H]3C(=C)C[C@@]21CC
active: [1] 0.478 µM
inactive: [10] | [7] | [6] | [9]

CC(=O)[O][Al][O]C(C)=O
inactive: [1] | [10] | [7] | [5] | [6] | [9]

CN(C)CCC=C1c2ccccc2C(C)(C)c2ccccc21
active: [4] 6.75 µM | [8] 6.75 µM
inactive: [3]

CN1CCc2c(c3ccccc3n2Cc2ccccc2)C1
inactive: [1] | [3] | [7] | [5] | [9]

CC(O)CN(C)C (stereo not drawn)
not listed: [3]
inactive: all other assays above

COc1ccc2nc(NC(=O)Nc3ccccc3)sc2c1
active: [8] 4.78 µM
inactive: [1] | [2] | [10] | [7] | [9]

NCCO/C=C/[C@H](N)C(=O)O
not listed: [2]
inactive: all other assays above

NC(N)=NCC1COc2ccccc2O1 (stereo not drawn)
inactive: [1] | [4] | [5] | [9]

CSc1nc2cc(Oc3cccc(Cl)c3Cl)c(Cl)cc2[nH]1
active: [2] 13.5 µM | [3] 13.5 µM | [7] 8.91 µM | [4] 9.53 µM | [5] 10.7 µM | [6] 14.1 µM | [9] 6.31 µM

CCN(CC)CCC(=O)N1c2ccccc2Sc2ccc(Cl)cc21
active: [4] 5.36 µM | [8] 8.49 µM | [6] 5.62 µM

CCOC(=O)c1c[nH]c2cc(OCC(C)C)c(OCC(C)C)cc2c1=O
active: [2] 0.0601 µM | [10] 0.0675 µM | [7] 0.1 µM | [4] 0.151 µM | [8] 0.338 µM | [6] 0.141 µM | [9] 0.0891 µM

CNC(=O)c1c(I)c(C(=O)NCC(=O)Nc2c(I)c(C(=O)O)c(I)c(C(=O)NCCO)c2I)c(I)c(N(C)C(C)=O)c1I
not listed: [1]
inactive: all other assays above

CSCCC(N)C(=O)O (stereo not drawn)
not listed: [1] | [5]
inactive: all other assays above

CC[C@H]1OC(=O)[C@H](C)[C@@H](O[C@H]2C[C@@](C)(OC)[C@@H](O)[C@H](C)O2)C(C)[C@@H](O[C@@H]2O[C@H](C)C[C@H](N(C)C)[C@@H]2O)[C@](C)(OC)C[C@@H](C)C(=O)[C@H](C)[C@@H](O)[C@]1(C)O (stereo partly drawn)
active: [10] 6.75 µM
not listed: [2] | [3] | [6]
inactive: all other assays above

CCN(CC)CCCC(C)Nc1cc(/C=C/c2ccccc2Cl)nc2cc(Cl)ccc12 (stereo not drawn)
active: [2] 0.849 µM | [3] 6.75 µM | [10] 2.69 µM | [7] 1 µM | [4] 4.26 µM | [8] 4.26 µM | [5] 1.69 µM | [6] 2.24 µM | [9] 2.51 µM
